# Assay results as given in the OligoGym collection.
# Biological target: ZNF836
# Test: pooled miR-30 sensor sort-seq; sequence = guide strand
# Settings: shRNA
# Further: reference of the scale not given here.
row,Sequence,sensor-assay potency score (higher = more potent)
1,TAGGAGAACATCTAAAGGCTTT,0.15
2,TTGTTTTAAGACTCTCTGCAGT,-0.237
3,TTTGTTTCCACTATGAACTGTC,1.2
4,TAAGACTTGAAGACACTCTAAA,-0.52
5,TTCAGTTTGAAATTTCTGCAGT,0.363
6,TTTTGTCTGAAGATCTTGCCAC,0.166
7,TAACTTTGACTAAAGGACTTGC,0.219
8,TTTGTTTTCTACATCCTCTTGA,0.866
9,TTGAACGCTGAGTATAGGCTTT,0.0637
10,TTGACTGAAGACCTTGTCGCAT,-0.213

# Biological target: ZNFX1
# Test: as above
# Settings: shRNA
row,Sequence,sensor-assay potency score (higher = more potent)
1,TAACACACAACCAAGATGGGGA,0.323
2,TAGACCTCTACTGCTATGCTAT,-0.477
3,TACAACTGTAGCCAGAGCCTAT,-0.979
4,TTCTCTGCTATCTTGTAGCGGG,-0.426
5,TTTCTCTTCTAAGACATGCATC,-0.81
6,TTGAATAATAGCCAGTTCCCTT,-1.02
7,TTCAATCTCTTCTAGCCGCTGT,0.737
8,TTGGTCTCTAGCTTCGTCGCTG,0.295
9,TTGTCCACAACATGGACCCTGA,-0.839
10,TAATTTGCCAAACAGACTCGTT,-0.716
11,TTTGTCCACAACATGGACCCTG,-0.317
12,TTTATTATGAGAGTTAGTCTGC,0.368

# Biological target: ZNRF2
# Test: as above
# Settings: shRNA
row,Sequence,sensor-assay potency score (higher = more potent)
1,TTACTTCAAACCATTCATCTAT,0.146
2,TTGTTAAACACATTACAAGATG,-1.34
3,TGCATAGACAAGGCAGTCGTGC,-0.863
4,TTGTCAAGACAAGAAAACCTAT,-0.902
5,TTAAACACATTACAAGATGCAA,-0.454
6,TAAACACATTACAAGATGCAAA,-1.15
7,ATAGACAAGGCAGTCGTGCTAT,0.0716
8,TTATGATATATGCATAGACAAG,-1.91
9,TCGTGCTATAGTATCTCCCTGC,0.0677
10,TTTATCAGTATTACCTATGTAG,0.361
11,TACTTCAAACCATTCATCTATG,-0.758

# Biological target: ZSCAN21
# Test: as above
# Settings: shRNA
row,Sequence,sensor-assay potency score (higher = more potent)
1,TTAACTAGACTGGATACACGTC,-0.514
2,TTTAAGAAGGTCTGAGCTCTGC,0.0311
3,TTTCTCTTCTTTCTCCTCGACT,-0.944
4,TAAAACAACGACAACAACAGGA,0.555
5,ATATATAACGTCTCTCTCCTGG,0.19
6,TGGATCTTGAGCGAACTCCTGC,-0.804
7,TTCGTTACACTGATAAGGCTTC,0.478
